Source: PubChem BioAssay AID1159580 (chemical genetic matrix, 2015)
Screen size: about 5,500 compounds; about 2,000 (36%) were called active. Another 18% or so got no clear call; they are omitted. Cut-off read from the data, not from the text of the source: active = normalized growth mostly below about 0.91 (no sharp cut-off); inconclusive = no clear call, values can overlap the other calls; inactive = mostly above about 0.92. Some of the results follow.

Assay: chemical genetic growth profiling, strain panel (AID 1159580);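 note: tested at 20 µM; growth read once vehicle control cultures reached saturation at 30 °C; 1 = growth at the plate median or of vehicle wells; lower values mean less growth of the strain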
Details: growth OD

Measured: normalized growth

CCOP(=S)(OCC)Oc1ccc2c(C)c(Cl)c(=O)oc2c1
inactive: S. cerevisiae deletion strains, locus YJR075W, strain HOC1, hits give low values 0.945 | S. cerevisiae deletion strains, locus YKL009W, strain mrt4, hits give low values 0.952 | S. cerevisiae deletion strains, locus YKL068W, hits give low values 0.985 | S. cerevisiae deletion strains, locus YKL085W, strain MDH1 (second series), hits give low values 0.982 | S. cerevisiae deletion strains, locus YKL085W, strain MDH1, hits give low values 0.982 | S. cerevisiae deletion strains, locus YKL160W, strain elf1, hits give low values 1 | S. cerevisiae deletion strains, locus YKL190W, strain CNB1, hits give low values 0.983 | S. cerevisiae deletion strains, locus YKR001C, strain vps1, hits give low values 0.981 | S. cerevisiae deletion strains, locus YKR026C, strain gcn3, hits give low values 0.944 | S. cerevisiae deletion strains, locus YKR091W, strain srl3, hits give low values 0.973 | S. cerevisiae deletion strains, locus YLL001W, strain dnm1, hits give low values 0.988 | S. cerevisiae deletion strains, locus YLL026W, hits give low values 0.946 | S. cerevisiae deletion strains, locus YLL041C, strain sdh2, hits give low values 0.956 | S. cerevisiae deletion strains, locus YLR027C, strain aat2, hits give low values 0.935 | S. cerevisiae deletion strains, locus YLR039C, strain RIC1, hits give low values 0.94 | S. cerevisiae deletion strains, locus YLR058C, strain SHM2, hits give low values 0.971 | S. cerevisiae deletion strains, locus YLR102C, strain apc9, hits give low values 0.985 | S. cerevisiae deletion strains, locus YLR113W, strain HOG1, hits give low values 0.936 | S. cerevisiae deletion strains, locus YLR221C, strain rsa3, hits give low values 0.933 | S. cerevisiae deletion strains, locus YLR258W, strain gsy2, hits give low values 0.969 | S. cerevisiae deletion strains, locus YLR262C, strain YPT6 (second series), hits give low values 0.976 | S. cerevisiae deletion strains, locus YLR262C, strain YPT6, hits give low values 0.929 | S. cerevisiae deletion strains, locus YLR268W, strain sec22, hits give low values 0.965 | S. cerevisiae deletion strains, locus YLR320W, strain mms22, hits give low values 0.914 | S. cerevisiae deletion strains, locus YLR330W, strain CHS5, hits give low values 0.979 | S. cerevisiae deletion strains, locus YLR342W, strain FKS1 (second series), hits give low values 1.01 | S. cerevisiae deletion strains, locus YLR342W, strain FKS1, hits give low values 0.961 | S. cerevisiae deletion strains, locus YLR357W, strain rsc2, hits give low values 0.972 | S. cerevisiae deletion strains, locus YLR370C, strain arc18, hits give low values 0.944 | S. cerevisiae deletion strains, locus YLR371W, strain rom2, hits give low values 0.993 | S. cerevisiae deletion strains, locus YLR384C, strain iki3, hits give low values 0.983 | S. cerevisiae deletion strains, locus YLR418C, strain cdc73, hits give low values 0.956 | S. cerevisiae deletion strains, locus YML016C, strain PPZ1, hits give low values 0.983 | S. cerevisiae deletion strains, locus YML032C, strain rad52, hits give low values 0.979 | S. cerevisiae deletion strains, locus YML120C, strain ndi1, hits give low values 0.962 | S. cerevisiae deletion strains, locus YML124C, strain tub3, hits give low values 0.986 | S. cerevisiae deletion strains, locus YMR058W, strain fet3, hits give low values 0.957 | S. cerevisiae deletion strains, locus YMR078C, strain ctf18, hits give low values 0.979 | S. cerevisiae deletion strains, locus YMR125W, strain sto1, hits give low values 0.97 | S. cerevisiae deletion strains, locus YMR129W, hits give low values 0.97 | S. cerevisiae deletion strains, locus YMR205C, strain PFK2, hits give low values 0.955 | S. cerevisiae deletion strains, locus YMR223W, strain ubp8, hits give low values 0.987 | S. cerevisiae deletion strains, locus YMR231W, strain pep5, hits give low values 0.948 | S. cerevisiae deletion strains, locus YMR263W, strain SAP30, hits give low values 0.972 | S. cerevisiae deletion strains, locus YMR307W, strain GAS1, hits give low values 0.894 | S. cerevisiae deletion strains, locus YNL067W, strain RPL9B, hits give low values 0.981 | S. cerevisiae deletion strains, locus YNL071W, strain lat1, hits give low values 0.944 | S. cerevisiae deletion strains, locus YNL128W, strain TEP1, hits give low values 0.952 | S. cerevisiae deletion strains, locus YNL153C, strain GIM3, hits give low values 0.972 | S. cerevisiae deletion strains, locus YNL183C, strain NPR1, hits give low values 0.974 | S. cerevisiae deletion strains, locus YNL209W, strain ssb2, hits give low values 0.957 | S. cerevisiae deletion strains, locus YNL233W, strain BNI4, hits give low values 0.959 | S. cerevisiae deletion strains, locus YNL248C, strain rpa49, hits give low values 0.96 | S. cerevisiae deletion strains, locus YNL250W, strain rad50, hits give low values 0.98 | S. cerevisiae deletion strains, locus YNL271C, strain bni1, hits give low values 0.99 | S. cerevisiae deletion strains, locus YNL298W, strain CLA4, hits give low values 0.979 | S. cerevisiae deletion strains, locus YNL307C, strain MCK1, hits give low values 0.981 | S. cerevisiae deletion strains, locus YNL322C, strain KRE1 (second series), hits give low values 0.932 | S. cerevisiae deletion strains, locus YNL322C, strain KRE1, hits give low values 0.981 | S. cerevisiae deletion strains, locus YNR049C, strain mso1, hits give low values 0.954 | S. cerevisiae deletion strains, locus YNR052C, strain pop2, hits give low values 0.994 | S. cerevisiae deletion strains, locus YOL006C, strain TOP1, hits give low values 0.884 | S. cerevisiae deletion strains, locus YOL012C, strain htz1 1.3 | S. cerevisiae deletion strains, locus YOL147C, strain pex11, hits give low values 0.993 | S. cerevisiae deletion strains, locus YOR001W, strain rrp6, hits give low values 0.95 | S. cerevisiae deletion strains, locus YOR061W, strain CKA2, hits give low values 0.961 | S. cerevisiae deletion strains, locus YOR069W, strain VPS5, hits give low values 0.979 | S. cerevisiae deletion strains, locus YOR070C, strain gyp1, hits give low values 0.994 | S. cerevisiae deletion strains, locus YOR080W, strain dia2, hits give low values 0.959 | S. cerevisiae deletion strains, locus YOR083W, strain WHI5, hits give low values 0.991 | S. cerevisiae deletion strains, locus YOR106W, strain vam3, hits give low values 0.939 | S. cerevisiae deletion strains, locus YOR136W, strain idh2, hits give low values 0.977 | S. cerevisiae deletion strains, locus YOR144C, strain elg1, hits give low values 0.985 | S. cerevisiae deletion strains, locus YOR184W, strain ser1, hits give low values 0.976 | S. cerevisiae deletion strains, locus YOR231W, strain MKK1, hits give low values 1.03 | S. cerevisiae deletion strains, locus YOR265W, strain rbl2, hits give low values 0.94 | S. cerevisiae deletion strains, locus YOR270C, strain vph1, hits give low values 0.904 | S. cerevisiae deletion strains, locus YOR290C, strain snf2, hits give low values 0.928 | S. cerevisiae deletion strains, locus YOR316C, strain cot1, hits give low values 0.971 | S. cerevisiae deletion strains, locus YPL051W, strain arl3, hits give low values 0.963 | S. cerevisiae deletion strains, locus YPL055C, strain LGE1, hits give low values 0.948 | S. cerevisiae deletion strains, locus YPL078C, strain atp4, hits give low values 0.982 | S. cerevisiae deletion strains, locus YPL106C, strain sse1, hits give low values 0.957 | S. cerevisiae deletion strains, locus YPL240C, strain hsp82, hits give low values 0.95 | S. cerevisiae deletion strains, locus YPL241C, strain CIN2, hits give low values 0.982 | S. cerevisiae deletion strains, locus YPL256C, strain CLN2, hits give low values 1.03 | S. cerevisiae deletion strains, locus YPR119W, strain clb2, hits give low values 0.983 | S. cerevisiae deletion strains, locus YPR141C, strain kar3, hits give low values 0.951 | S. cerevisiae deletion strains, locus YPR163C, strain tif3, hits give low values 0.987 | S. cerevisiae deletion strains, locus YPR167C, strain met16, hits give low values 0.99 | S. cerevisiae deletion strains, strain wtn01, hits give low values 0.989 | S. cerevisiae strains, strain wild type, hits give low values 0.981
